For 23 compounds, Potency results are on record in PubChem BioAssay (NCATS).

Common to all, as to assay: Primary qHTS to identify gynecologic anti-cancer compounds using libraries of approved drugs and bioactive compounds (AID 1345084); also: nearly all actives have a fitted effect of over 55% in size
In general terms: qHTS replaces the single test concentration by a dilution series.

One experiment concerns CAOV3. Particulars: Gynecologic cancer cell panel viability, ATPlite luminescence, 48 h; series mostly up to 57.5 µM. The method, boiled down: (§1)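 Measured: luminescence after ATPlite addition (15 min, RT). Exposure: 48 h, 37 C, 5% CO2.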
In general terms: Cellular ATP, detected with luciferase, serves as a proxy for viable cell number.

A further experiment has as its system CASKI. As to conditions: Gynecologic cancer cell panel viability, ATPlite luminescence, 48 h; series mostly up to 57.5 µM. The method in brief: as §1
In the next experiment the test system is Es-2. Particulars: Gynecologic cancer cell panel viability, ATPlite luminescence, 48 h; series mostly up to 57.5 µM. The method in brief:
as §1

The subject of a further experiment is HeLa. Particulars: Gynecologic cancer cell panel viability, ATPlite luminescence, 48 h; series mostly up to 57.5 µM. The method, boiled down: as §1
A further experiment deals with Hek293T. As to conditions: Gynecologic cancer cell panel viability, ATPlite luminescence, 48 h, control line for the selectivity index; series mostly up to 57.5 µM. The method in brief:
as §1

In a further experiment the test system is JEG-3. Particulars: Gynecologic cancer cell panel viability, ATPlite luminescence, 48 h; series mostly up to 57.5 µM. The method in brief:
as §1

The next experiment deals with OV90. Particulars: Gynecologic cancer cell panel viability, ATPlite luminescence, 48 h; series mostly up to 57.5 µM. The method, boiled down:
as §1

The next experiment deals with PA-1. Particulars: Gynecologic cancer cell panel viability, ATPlite luminescence, 48 h; series mostly up to 57.5 µM. The method, boiled down: as §1
In another experiment the test system is SKOV3. Particulars: Gynecologic cancer cell panel viability, ATPlite luminescence, 48 h; series mostly up to 57.5 µM. The method, boiled down: as §1
A further experiment relates to Tov-21-G. Particulars: Gynecologic cancer cell panel viability, ATPlite luminescence, 48 h; series mostly up to 57.5 µM. The method, boiled down: as §1

The structures appear in SMILES notation. Inconclusive results are not listed. Active and inactive are the calls of the source. Calls follow the shape of the dose curve; as a rule, active = well fitted cell-killing curve with a large enough effect; inconclusive = small, poorly fitted or top-dose-only effect, or effect the other way; inactive = flat fitted curve, though single readings scatter.
Potency is read from the fitted curve at half-maximal effect.

For `CCCCC1C(=O)NC(=O)N(C2CCCCC2)C1=O` (stereo unspecified), the Potency result in the experiment with CAOV3, in the experiment with CASKI, in the experiment on Es-2, in the experiment on HeLa, in the experiment with Hek293T and in the experiment on JEG-3 was “inactive” each time. Also, the Potency result in the experiment with OV90, in the experiment on PA-1, in the experiment on SKOV3 and with Tov-21-G was “inactive” throughout.
With `COC(=O)C1=CCCN(C)C1`, the Potency result in the experiment with CAOV3, in the experiment on CASKI, in the experiment with Es-2, in the experiment with HeLa, with Hek293T and in the experiment with JEG-3 was “inactive” each time. The Potency entry in the experiment on OV90, in the experiment with PA-1, with SKOV3 and in the experiment with Tov-21-G was “inactive” each time.
As for `ClCc1cccc(Cl)c1`, the Potency result in the experiment with CAOV3, with CASKI, with Es-2, with HeLa, with Hek293T and with JEG-3 was “inactive” in each case. In addition, the Potency result in the experiment with OV90, with PA-1, with SKOV3 and with Tov-21-G was “inactive” throughout.
As to `CCC1(c2cccc(O)c2)CCCCN(C)C1` (stereo unspecified), the Potency result with CAOV3, in the experiment on CASKI, in the experiment with Es-2, in the experiment on HeLa, with Hek293T and in the experiment on JEG-3 was “inactive” in each case. Moreover, the Potency result in the experiment on OV90, in the experiment on PA-1, with SKOV3 and with Tov-21-G was “inactive” throughout.
As to `CC(C)(C)OC(=O)c1ncn2c1[C@@H]1CCCN1C(=O)c1c(Br)cccc1-2`, the Potency result in the experiment with CAOV3, in the experiment on CASKI, in the experiment with Es-2, in the experiment on HeLa, in the experiment with Hek293T and in the experiment with JEG-3 was “inactive” in each case. The Potency entry in the experiment on OV90, in the experiment on PA-1, with SKOV3 and with Tov-21-G was “inactive” each time.
Consider `C[C@]12CC[C@H]3[C@@H](CCC4=CC(=O)CC[C@@H]43)[C@@H]1CC[C@@H]2O`, for which the Potency entry in the experiment with CAOV3, in the experiment with CASKI, in the experiment on Es-2, with Hek293T, in the experiment with JEG-3 and in the experiment with OV90 was “inactive” throughout. In addition, the Potency result in the experiment on SKOV3 and with Tov-21-G was “inactive” throughout. Besides, the values for the Potency in the experiment on HeLa and with PA-1 were 2240 nM (active) and 10000 nM (active), respectively.
Turning to `COP(=O)(OC)OC=C(Cl)Cl`, the Potency entry in the experiment with CAOV3, in the experiment on CASKI, in the experiment with Es-2, in the experiment on HeLa, in the experiment with Hek293T and in the experiment with JEG-3 was “inactive” in each case. Also, the Potency entry in the experiment with OV90, with PA-1, with SKOV3 and in the experiment with Tov-21-G was “inactive” in each case.
As for `Oc1ccc([C@H]2CNCc3c2ccc(O)c3O)cc1O`, the Potency entry with CAOV3, in the experiment on CASKI, with Es-2, in the experiment on HeLa, in the experiment with Hek293T and in the experiment with JEG-3 was “inactive” in each case. The Potency result with OV90, in the experiment with PA-1, with SKOV3 and in the experiment on Tov-21-G was “inactive” each time.
Regarding `COCC(=O)N(c1c(C)cccc1C)C(C)C(=O)OC` (stereo unspecified), the Potency result in the experiment with CAOV3, in the experiment with CASKI, in the experiment on Es-2, in the experiment with HeLa, with Hek293T and in the experiment with JEG-3 was “inactive” throughout. The Potency entry in the experiment on OV90, with PA-1, in the experiment with SKOV3 and in the experiment on Tov-21-G was “inactive” in each case.
On to `CCN(CC)CCOC(=O)C(C)(c1ccccc1)c1ccccc1`, for which the Potency entry in the experiment on CAOV3, in the experiment on CASKI, in the experiment with Es-2, in the experiment with HeLa, in the experiment with Hek293T and with JEG-3 was “inactive” throughout. Moreover, the Potency result with OV90, in the experiment with PA-1, in the experiment on SKOV3 and in the experiment on Tov-21-G was “inactive” throughout.
Regarding `NC(=O)OCCCc1ccccc1`, the Potency entry in the experiment with CAOV3, in the experiment on CASKI, in the experiment on Es-2, with HeLa, in the experiment on Hek293T and in the experiment with JEG-3 was “inactive” in each case. Besides, the Potency result in the experiment on OV90, in the experiment on PA-1, with SKOV3 and in the experiment with Tov-21-G was “inactive” throughout.
On to `CCNc1nc(Cl)nc(NCC)n1`, for which the Potency result in the experiment on CAOV3, with CASKI, in the experiment with Es-2, in the experiment with HeLa, in the experiment with Hek293T and in the experiment on JEG-3 was “inactive” each time. For the same compound, the Potency result with OV90, with PA-1, in the experiment on SKOV3 and with Tov-21-G was “inactive” throughout.
Consider `Oc1c(Br)cc(Br)cc1Br`, for which the Potency result in the experiment with CAOV3, in the experiment on CASKI, with Es-2, in the experiment with HeLa, with Hek293T and with JEG-3 was “inactive” throughout. Moreover, the Potency result with OV90, in the experiment with PA-1, in the experiment with SKOV3 and with Tov-21-G was “inactive” throughout.
In the case of `CCC1(c2ccccc2)CCC(=O)NC1=O` (stereo unspecified), the Potency result in the experiment on CAOV3, in the experiment with CASKI, with Es-2, in the experiment with HeLa, with Hek293T and in the experiment on JEG-3 was “inactive” throughout. Also, the Potency result with OV90, with PA-1, in the experiment with SKOV3 and in the experiment on Tov-21-G was “inactive” each time.
With `CN(C)C(=O)Oc1cc(OC(=O)N(C)C)cc(C(O)CNC(C)(C)C)c1` (stereo unspecified), the Potency result in the experiment on CAOV3, in the experiment with CASKI, with Es-2, in the experiment with HeLa, in the experiment on Hek293T and with JEG-3 was “inactive” each time. The Potency entry in the experiment with OV90, with PA-1, in the experiment with SKOV3 and in the experiment on Tov-21-G was “inactive” each time.
For the compound `C[C@@H]1CC[C@H]2[C@@H](C)C(=O)O[C@@H]3O[C@@]4(C)CC[C@@H]1[C@]32OO4`, the Potency result with CAOV3, in the experiment with CASKI, in the experiment with Es-2, in the experiment on HeLa, in the experiment with Hek293T and in the experiment with JEG-3 was “inactive” each time. In addition, the Potency result in the experiment with OV90, with PA-1, with SKOV3 and in the experiment with Tov-21-G was “inactive” throughout.
As for `C[N+]1(C)[C@@H]2CC[C@H]1CC(OC(=O)C(CO)c1ccccc1)C2` (stereo partly specified), the Potency result with CAOV3, in the experiment on CASKI, in the experiment on Es-2, with HeLa, with Hek293T and in the experiment with JEG-3 was “inactive” in each case. The Potency entry with OV90, in the experiment with PA-1, in the experiment on SKOV3 and in the experiment with Tov-21-G was “inactive” in each case.
Take `C=CCN1CC[C@]23CCCC[C@H]2[C@H]1Cc1ccc(O)cc13`: the Potency entry with CAOV3, in the experiment on CASKI, with Es-2, in the experiment with HeLa, with Hek293T and in the experiment on JEG-3 was “inactive” throughout. Besides, the Potency result in the experiment on PA-1, in the experiment with SKOV3 and with Tov-21-G was “inactive” throughout.
Consider `C[C@]12CC[C@H]3[C@@H](CC=C4C[C@@H](O)CC[C@@]43C)[C@@H]1CC[C@@H]2O`, for which the Potency result in the experiment on CAOV3, in the experiment with CASKI, with Es-2, with HeLa, with Hek293T and in the experiment with JEG-3 was “inactive” in each case. Also, the Potency result with OV90, in the experiment on PA-1, in the experiment on SKOV3 and in the experiment with Tov-21-G was “inactive” each time.
Consider `c1cc2c(c(N3CCNCC3)c1)OCCO2`, for which the Potency entry with CAOV3, with CASKI, with Es-2, in the experiment with HeLa, in the experiment on Hek293T and in the experiment on JEG-3 was “inactive” in each case. For the same compound, the Potency entry in the experiment on OV90, in the experiment with PA-1, with SKOV3 and in the experiment on Tov-21-G was “inactive” throughout.
In the case of `O=C(O)CCCCCCNC1c2ccccc2CCc2ccccc21`, the Potency result in the experiment on CAOV3, in the experiment on CASKI, in the experiment with Es-2, with HeLa, with Hek293T and in the experiment with JEG-3 was “inactive” in each case. Further, the Potency entry in the experiment on OV90, with PA-1 and in the experiment on Tov-21-G was “inactive” in each case.
`CN1CCC(N(Cc2ccccc2)c2ccccc2)CC1`: the Potency result with CAOV3, with CASKI, in the experiment with Es-2, with HeLa, in the experiment on Hek293T and in the experiment on JEG-3 was “inactive” each time. For the same compound, the Potency result in the experiment with PA-1, in the experiment on SKOV3 and in the experiment with Tov-21-G was “inactive” each time.
As to `C[C@]12Cc3nonc3C[C@@H]1CC[C@@H]1[C@@H]2CC[C@@]2(C)[C@H]1CC[C@]2(C)O`, the Potency entry with CAOV3, in the experiment on CASKI, with Es-2, in the experiment with Hek293T, in the experiment on JEG-3 and in the experiment on OV90 was “inactive” each time. Besides, the Potency result with SKOV3 and in the experiment on Tov-21-G was “inactive” throughout. In the experiment on HeLa, the Potency was 2820 nM (active).
